Laboratory results: the supplement of paper PMC10720658
± gives the standard deviation of the averaged measurements.

System: AEK1 (Tb927.3.2440)
Test: percent reduction in TR-FRET probe signal relative to DMSO control; higher = stronger displacement of ATP-site probe (binding)
Conditions: 1 µM; incubation time 1 h

Row | Structure (SMILES) | percent reduction in TR-FRET probe signal
1 | CCN(CC)CCCC(C)Nc1nc(C)cc(Nc2ccc3nc(C)cc(N)c3c2)n1.Cl.Cl.Cl (stereo not drawn) | -2.65 ± 9%
2 | CNC(=O)c1ccccc1Sc1ccc2c(/C=C/c3ccccn3)n[nH]c2c1 [Axitinib] | 52.4 ± 18%
3 | Cc1ccc(NC(=O)c2cccc(C(C)(C)C#N)c2)cc1Nc1ccc2ncn(C)c(=O)c2c1 | -9.01 ± 3.1%
4 | CC(C)(O)CC(=O)NCCn1ccc2ncnc(Nc3ccc(Oc4cccc(C(F)(F)F)c4)c(Cl)c3)c21 | -2.36 ± 7.6%
5 | NC[C@@](O)(c1ccc(Cl)cc1)c1ccc(-c2cn[nH]c2)cc1 | 11 ± 16%
6 | O=[N+]([O-])c1cnc(Sc2nnc(O)n2-c2ccc3c(c2)OCCO3)s1 | 0.0867 ± 3.4%
7 | COc1ccc(C(=O)Nc2sc3c(c2C(N)=O)CCCC3)cc1OC | 1.85 ± 1.5%
8 | Cc1cc([C@@H](C)Nc2ccccc2C(=O)O)c2nc(N3CCOCC3)cc(=O)n2c1 | -5.32 ± 14%
9 | NC(=O)Nc1cc(-c2cccc(F)c2)sc1C(=O)N[C@H]1CCCNC1 | 48.5 ± 24%
10 | CN1CCN(Cc2ccc(-c3cnc4[nH]cc(-c5ccc6[nH]ccc6c5)c4c3)cc2)CC1 | 11.2 ± 7.5%
11 | O=C1NC(=O)[C@@H](c2cn3c4c(cccc24)CCC3)[C@@H]1c1c[nH]c2ccccc12 [Tivantinib (ARQ 197)] | 5.86 ± 12%
12 | N#C/C(=C(/N)Sc1ccc(N)cc1)c1ccccc1C(F)(F)F | 2.78 ± 13%
13 | CC(C)CC(NC(=O)C(Cc1ccccc1)NC(=O)C(CCC(N)=O)NC(=O)C(Cc1ccc(O)cc1)NC(=O)C(C)NC(=O)CNC(=O)C(CCCCN)NC(=O)C(Cc1c[nH]c2ccccc12)NC(=O)C(NC(=O)C(Cc1c[nH]c2ccccc12)NC(=O)C(CCCCN)NC(=O)CNC(=O)C(CC(N)=O)NC(=O)C(CCC(=O)O)NC(=O)C(Cc1c[nH]c2ccccc12)NC(=O)C(NC(=O)C(Cc1c[nH]c2ccccc12)NC(=O)C(CO)NC(=O)CNC(=O)C1CCCN1C(=O)C(Cc1c[nH]c2ccccc12)NC(=O)C(CCC(N)=O)NC(=O)C(Cc1ccccc1)NC(=O)CNC(=O)C(N)Cc1c[nH]cn1)C(C)O)C(C)O)C(=O)NC(CCCCN)C(=O)NCC(=O)NCC(=O)NCC(=O)NCC(=O)NC(CO)C(=O)NC(CCCNC(=N)N)C(=O)NC(CCCNC(=N)N)C(=O)NC(CCCNC(=N)N)C(=O)NC(CCCNC(=N)N)C(=O)NC(CCCNC(=N)N)C(=O)NC(CCCNC(=N)N)C(=O)NC(CCCNC(=N)N)C(=O)NC(CCCNC(=N)N)C(=O)NC(CCCNC(=N)N)C(=O)O (stereo not drawn) | -15.1 ± 6.2%
